Assay outcomes from PubChem.
DRD3 antagonist: blocks the human D3 dopamine receptor; AID 652054; 360,000 tested, 2.5% active; D3R cells, DiscoveRx beta-arrestin luminescence, antagonist mode; active compounds read low; max response, negative = inhibition, %; in the data active means max response below about -50%; inconclusive means no clear call, values can overlap the other calls
Target sequence (P35462 whole entry, looked up): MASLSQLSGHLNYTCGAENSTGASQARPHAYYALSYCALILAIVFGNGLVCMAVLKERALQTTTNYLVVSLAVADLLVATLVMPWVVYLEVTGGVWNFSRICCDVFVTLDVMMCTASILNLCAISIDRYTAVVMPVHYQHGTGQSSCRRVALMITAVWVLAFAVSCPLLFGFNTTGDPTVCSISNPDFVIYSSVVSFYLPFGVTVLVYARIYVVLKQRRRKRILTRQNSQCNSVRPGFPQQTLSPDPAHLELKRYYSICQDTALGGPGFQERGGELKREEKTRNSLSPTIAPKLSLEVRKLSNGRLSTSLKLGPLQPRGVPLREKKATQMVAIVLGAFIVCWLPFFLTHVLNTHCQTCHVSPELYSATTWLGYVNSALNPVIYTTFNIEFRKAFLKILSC
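Cells expressing the human receptor were seeded at 1500 cells/well, incubated overnight at 37 degrees C in 5% CO2, then exposed to library compounds with dopamine controls for 90 minutes at 37 degrees C before luminescent detection.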
ATXN2 expr inh: inhibitors of ATXN2 expression; HEK-293 ATXN2-luciferase reporter, luminescence, 24 h; Potency, µM (highest dose often 57 µM), usual class: inhibitors; 360,000 tested, 0.72% active; AID 1745845; further: nearly all actives have a fitted effect of over 55% in size
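ATXN2-luciferase reporter cells (luciferase flanked by upstream and downstream ATXN2 gene portions) were treated 24 h at 37 °C with compounds at up to 57 uM. SteadyGlo luminescence gave expression; GF-AFC fluorescence gave viability.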
TGFb inhibitor: blocks TGF-b signaling. HepG2 CAGA-GFP TGF-b/SMAD3 reporter, GFP fluorescence, 18 h; TGF-beta stimulated, 500 pg/mL final. Potency, µM (series often up to 46.1 µM), actives largely listed as inhibitors. 410,000 tested, 1.2% active; further: nearly all actives have a fitted effect of over 65% in size
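Per well, imaged GFP fluorescence of HEPG2 CAGA-GFP cells gives the signal; cells get compound, then TGF-beta (500 pg/mL final), 18 h at 37 degrees C; %Activity versus -TGF-beta and +DMSO controls.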
HepG2 tox: HepG2 cytotoxicity, counter-screen for TGF-b inhibitors; HepG2 CAGA-GFP viability, ATP luminescence, 18 h; Potency, µM (highest dose often 46.1 µM), usual class: cytotoxic; 410,000 tested, 0.76% active; AID 588856
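CellTiter-Glo luminescence gave cytotoxicity after 18 hours at 37 degrees C. The cells were HepG2 CAGA-GFP in 1% FBS DMEM, stimulated with 500 pg/mL TGF-beta after compound addition. %Activity was normalised to no-cell wells (complete cell-killing) and DMSO (no toxicity), and curves were fitted and classified.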
D3 ag: activates the human D3 dopamine receptor. P35462. D3R DiscoveRx beta-arrestin cells, luminescence, 90 min. max activation, %. 410,000 tested, 0.58% active; in the data active means max activation above about 30%
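Agonist-mode cell screen: cells plated at 1500/well and incubated overnight at 37 °C, then exposed to library compounds for 90 min at 37 °C. Detection reagent was added for 30–60 min at room temperature, and luminescence was read.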
ATXN viability: reduces viability in counter-screen for ATXN expression inhibitors; Potency, µM (series often up to 56.7 µM), hits mostly cytotoxic; 400,000 tested, 0.49% active; S2 cells (HEK-293 line with an ATXN2-luciferase reporter) viability, CellTiter-Fluor protease fluorescence, 24 h; AID 651635; further: nearly all actives have a fitted effect of over 40% in size
Hits are given with their value; i = inactive; ? = inconclusive; nt = not tested or not shown. Hits are enriched below; roughly 4.7% of the tested compounds scored in any of these assays. Unless noted, the call rests on the fitted dose curve; in most records, active means well fitted curve in the direction sought with a large enough effect; inconclusive means small, poorly fitted or top-dose-only effect, or another doubt; inactive means no such curve, though single readings can be large; an effect the other way counts as inactive or inconclusive.

SMILES	DRD3 antagonist	ATXN2 expr inh	TGFb inhibitor	HepG2 tox	D3 ag	ATXN viability
Cn1c(C=O)c(C#Cc2ccccc2)c2ccccc21	i	i	?	i	39	?
C[C@@H]1CN([C@H](C)CO)C(=O)c2cccc(NC(=O)NC3CCCCC3)c2O[C@@H]1CN(C)C(=O)Nc1ccc(C(F)(F)F)cc1	?	?	?	18µM	i	22µM
CCOc1ccc(/C=C/C(=O)Nc2sc3c(c2C(=O)OC)C(C(=O)OC)CC3)cc1 (centres undefined)	nt	nt	i	i	i	nt
COc1ccc(CCN=Cc2c(C)[nH]n(-c3ccc([N+](=O)[O-])cc3)c2=O)cc1OC	i	i	i	i	i	i
Cc1ccn2c(Nc3ccc4c(c3)OCO4)c(-c3ccccn3)nc2c1	-54	?	?	i	i	?
O=C(Nc1ccc(F)cc1F)N1CCN(c2ccc(Cl)c(Cl)c2)CC1	nt	20µM	?	i	i	?
Cc1ccc2c(c1)N(C(=O)CCC(=O)NC1CCC(C)CC1)CCO2 (centres undefined)	-96	i	i	i	i	i
O=C(COc1ccccc1)N1CCN(C(=O)c2ccco2)CC1	i	i	i	i	i	i
CCc1cc2cccc(C)c2nc1SCC(=O)c1ccc(NC(C)=O)cc1	i	i	i	i	81	i
COc1ccc([C@H]2CC(=O)C=C(c3ccc(SC)cc3)C2)cc1OC	i	i	?	i	i	i
O=C(Nc1cc(Cl)ccc1Cl)c1cc(S(=O)(=O)NCCc2ccccc2)ccc1F	nt	i	?	i	i	i
O=C(Nc1ccccc1)c1ccc(CN2CCc3ccccc3C2)cc1	?	i	i	i	i	i
CC(=O)c1ccc(Nc2nc(N3CCOCC3)nc(N3CCOCC3)n2)cc1	i	i	i	i	i	i
CCCOc1ccc(F)cc1-c1cc(C(=O)NC2CCCCC2)[nH]n1	-101.7	i	i	i	i	i
CC(C)(C)C(=O)Cn1c(=O)n(-c2ccc(Cl)c(Cl)c2)c(=O)c2c3c(sc21)CCCC3	nt	i	i	i	i	i
CN(C)c1ccc(NC(=O)Nc2csc3ccccc23)cc1	i	i	i	i	i	i
COc1ccc(-n2ncc(C(C)NS(=O)(=O)c3ccc(C(C)=O)cc3)c2C)cc1 (centres undefined)	i	i	i	i	i	i
COc1cc(/C=c2\[nH]c(=O)/c(=C/c3cc(OC)c(OC)c(OC)c3)[nH]c2=O)cc(OC)c1OC	nt	nt	i	i	nt	nt
Cc1sc2ncnc(N3CCC(C(=O)Nc4cc(Cl)ccc4Cl)CC3)c2c1C	i	i	i	i	42.1	i
CNC(=O)c1c(NC(=O)c2ccc(S(=O)(=O)N3CCCC(C)C3)cc2)sc2c1CCC2 (centres undefined)	nt	i	i	i	i	nt
Cc1ccc(-n2nc3c(=O)n(CC(=O)NCCc4ccco4)nc(C)c3c2C)cc1	i	i	22µM	i	i	i
CCOC(=O)C1=CN(Cc2cccc(F)c2)S(=O)(=O)NC1c1cccc(OC)c1 (centres undefined)	i	i	i	i	i	i
c1ccc(CNc2nc(-c3ccccn3)nc3ccccc23)cc1	-74.2	?	i	i	i	i
NC(Cc1ccc(C(F)(F)F)cc1)c1csc(Nc2ccccn2)n1 (centres undefined)	i	i	i	i	i	?
CC(C)OCC(O)CN1CCN(CCN2C(=O)c3cccc4cccc(c34)C2=O)CC1 (centres undefined)	i	nt	i	i	i	?
SMILES	DRD3 antagonist	ATXN2 expr inh	TGFb inhibitor	HepG2 tox	D3 ag	ATXN viability
O=C(/C=C/c1ccccc1)CC(O)(c1ccccc1)C(F)(F)F (centres undefined)	?	?	11µM	i	i	?
COc1ccc2nc3cc(Cl)ccc3c(Nc3ccc(O)c(CN4CCN(C)CC4)c3)c2c1	i	?	11µM	i	i	?
COc1ccc(S(=O)(=O)N2CCCC(C(=O)NCc3ccncc3)C2)cc1Cl (centres undefined)	-71	i	i	i	i	i
Cc1cc(Cn2cnc3c(cnn3C(C)(C)C)c2=O)ccc1F	nt	nt	i	i	nt	nt
O=C(NC(=S)NCc1nc2ccccc2[nH]1)c1ccc(F)cc1	i	?	?	i	i	i
Cc1ccc([N+](=O)[O-])cc1S(=O)(=O)N(C)N=Cc1cnc2ccc(Br)cn12	nt	0.049µM	nt	nt	nt	nt
COc1ccc(CNc2nc3ccccc3n2CCN2CCCCC2)cc1	-64	?	i	i	i	i
